This note sets out measurements from PubChem BioAssay (NCI).

A short description of experiment [1]: NCI Yeast Anticancer Drug Screen. Data for the rad50 strain (AID 155).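 Note: 0% = growth of vehicle-only cultures of the same strain.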 The settings on record: S. cerevisiae rad50 strain growth inhibition, stronger effect = higher value. In a few lines: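 Vehicle-treated cultures provide the reference for the growth inhibition reported for compound-exposed, repair-deficient yeast.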
Experiment [2] can be described thus: NCI Yeast Anticancer Drug Screen. Data for the mec2-1 strain (AID 157). As to conditions: S. cerevisiae mec2-1 strain, stronger effect = higher value. In a few lines: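 Each compound was tested on mec2-1 yeast, a strain altered in DNA damage repair or cell cycle control. Growth inhibition is reported relative to vehicle.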
A short description of experiment [3]: NCI Yeast Anticancer Drug Screen. Data for the sgs1 mgt1 strain (AID 161).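 Note: 0% = growth of cultures given vehicle only.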 The settings on record: S. cerevisiae sgs1 mgt1 strain, stronger effect = higher value. In a few lines: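 Read-out: growth inhibition vs vehicle controls. Cells: mutant yeast strain deficient in DNA damage repair.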
A short description of experiment [4]: NCI Yeast Anticancer Drug Screen. Data for the cln2 rad14 strain (AID 165).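 Note: 0% = growth equal to vehicle treated cultures.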 The settings on record: S. cerevisiae cln2 rad14 strain, stronger effect = higher value. In a few lines: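 Test compounds were added to cln2 rad14 yeast cultures; inhibition of growth was then determined by comparison with vehicle treatment.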
Experiment [5] in a line: NCI Yeast Anticancer Drug Screen. Data for the bub3 strain (AID 167). The settings on record: S. cerevisiae bub3 mutant strain, stronger effect = higher value. In a few lines: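 Mutant yeast screening strain plus compound; vehicle-treated cultures serve as the 0% inhibition reference.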
A short description of experiment [6]: NCI Yeast Anticancer Drug Screen. Data for the mlh1 rad18 strain (AID 175). The settings on record: S. cerevisiae mlh1 rad18 strain growth inhibition, stronger effect = higher value. In a few lines: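 Inhibition values reflect reduced growth of mutant yeast versus vehicle-treated controls following compound exposure; the mutations affect DNA damage repair.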
Setting [7] is: at 5.0 µM (retest, dose inferred, filed as 0.5).
Setting [8] is: at 50.0 µM (retest, dose inferred, filed as 5.0).

About 79,000 compounds went through this panel and 15% of them were active in at least one assay; those are over-represented in the sample as a whole. Unmarked numbers belong to inactive results. The source made the active and inactive calls. Cut-off read from the data, not from the text of the source: active = growth inhibition above about 70%; inactive = the rest.

As to `[CH3][Sn]([CH3])([S]CCS(=O)(=O)O)[S]CCS(=O)(=O)O`, the growth inhibition in experiment [1] (setting [7]) was 10%; in experiment [1] (setting [8]), 7%; in experiment [1] (at 50.0 µM), 33.5%; in experiment [2] (setting [7]) it was 9%; in experiment [2] (setting [8]), 11%; in experiment [2] (at 50.0 µM), 7.1%. Also, the growth inhibition in experiment [3] (setting [7]) is -38%; in experiment [3] (setting [8]) it was -30%; in experiment [3] (at 50.0 µM), -9.75%; in experiment [4] (setting [7]) it was -10%; in experiment [4] (setting [8]), -12%; in experiment [4] (at 50.0 µM), -5.95%. The growth inhibition was -20% in experiment [5] (setting [7]); -24% in experiment [5] (setting [8]); -12.2% in experiment [5] (at 50.0 µM); 14% in experiment [6] (setting [7]); 11% in experiment [6] (setting [8]); -61.6% in experiment [6] (at 50.0 µM).

Turning to `CN(C)C(=S)[S][Hg][c]1ccccc1`, the growth inhibition in experiment [1] (setting [7]) is 64%; in experiment [1] (setting [8]), 87% (active); in experiment [1] (at 50.0 µM) it was 91.3% (active); in experiment [2] (setting [7]) it was 69%; in experiment [2] (setting [8]), 75% (active); in experiment [2] (at 50.0 µM), 93.4% (active). In addition, the growth inhibition is 101% (active) in experiment [3] (setting [7]); 99% (active) in experiment [3] (setting [8]); 93.7% (active) in experiment [3] (at 50.0 µM); 54% in experiment [4] (setting [7]); 99% (active) in experiment [4] (setting [8]); 92.8% (active) in experiment [4] (at 50.0 µM). The growth inhibition was 101% (active) in experiment [5] (setting [7]); 100% (active) in experiment [5] (setting [8]); 92.1% (active) in experiment [5] (at 50.0 µM); 52% in experiment [6] (setting [7]); 70% (active) in experiment [6] (setting [8]); 91.5% (active) in experiment [6] (at 50.0 µM).

Regarding `CC(=O)[O-].CC(=O)[O-].O=C(N/N=C/c1cc(Cl)cc(Cl)c1[OH2+])c1ccncc1.[Co+2]`, the growth inhibition is 6% in experiment [1] (setting [7]); 23% in experiment [1] (setting [8]); 51.6% in experiment [1] (at 50.0 µM); 17% in experiment [2] (setting [7]); 41% in experiment [2] (setting [8]); 61.9% in experiment [2] (at 50.0 µM). Moreover, the growth inhibition is 7% in experiment [3] (setting [7]); 33% in experiment [3] (setting [8]); 58.2% in experiment [3] (at 50.0 µM); 5% in experiment [4] (setting [7]); 13% in experiment [4] (setting [8]); 26.4% in experiment [4] (at 50.0 µM). Besides, the growth inhibition in experiment [5] (setting [7]) was 2%; in experiment [5] (setting [8]) it was 9%; in experiment [5] (at 50.0 µM), 48%; in experiment [6] (setting [7]), 4%; in experiment [6] (setting [8]), 39%; in experiment [6] (at 50.0 µM) it was 73.5% (active).

With `O=P(O)(Oc1ccccc1)Oc1ccccc1.[Ag]`, the growth inhibition in experiment [1] (setting [7]) was 36%; in experiment [1] (setting [8]), 71% (active); in experiment [1] (at 50.0 µM), 92.2% (active); in experiment [2] (setting [7]), 37%; in experiment [2] (setting [8]), 87% (active); in experiment [2] (at 50.0 µM), 94% (active). Besides, the growth inhibition was 99% (active) in experiment [3] (setting [7]); 98% (active) in experiment [3] (setting [8]); 94% (active) in experiment [3] (at 50.0 µM); 70% (active) in experiment [4] (setting [7]); 99% (active) in experiment [4] (setting [8]); 93% (active) in experiment [4] (at 50.0 µM). Further, the growth inhibition in experiment [5] (setting [7]) is 100% (active); in experiment [5] (setting [8]), 99% (active); in experiment [5] (at 50.0 µM) it was 92.8% (active); in experiment [6] (setting [7]) it was 37%; in experiment [6] (setting [8]), 86% (active); in experiment [6] (at 50.0 µM) it was 92.3% (active).

For `CCOC(=O)c1ccc(NP(=O)(Oc2ccccc2)Oc2ccccc2)cc1`, the growth inhibition in experiment [1] (setting [7]) was -4%; in experiment [1] (setting [8]), 49%; in experiment [1] (at 50.0 µM) it was 64.8%; in experiment [2] (setting [7]), 18%; in experiment [2] (setting [8]) it was 75% (active); in experiment [2] (at 50.0 µM), 52.9%. Further, the growth inhibition was -18% in experiment [3] (setting [7]); 66% in experiment [3] (setting [8]); 64.7% in experiment [3] (at 50.0 µM); -10% in experiment [4] (setting [7]); 56% in experiment [4] (setting [8]); 69.2% in experiment [4] (at 50.0 µM). Besides, the growth inhibition in experiment [5] (setting [7]) is -6%; in experiment [5] (setting [8]), 89% (active); in experiment [5] (at 50.0 µM), 59.5%; in experiment [6] (setting [7]), 24%; in experiment [6] (setting [8]), 88% (active); in experiment [6] (at 50.0 µM) it was 77.8% (active).

For the molecule `[C-]#[O+].[C-]#[O+].[C-]#[O+].[C-]#[O+].[C-]#[O+].[Mo+2].[Mo+4].[c-]1[c-][c-][cH-][c-]1.[c-]1[c-][c-][cH-][c-]1.c1ccc([PH+](CC[PH+](c2ccccc2)c2ccccc2)c2ccccc2)cc1`, the growth inhibition in experiment [1] (setting [7]) is 82% (active); in experiment [1] (setting [8]), 98% (active); in experiment [1] (at 50.0 µM), 90.5% (active); in experiment [2] (setting [7]), 73% (active); in experiment [2] (setting [8]), 99% (active); in experiment [2] (at 50.0 µM), 93% (active). Also, the growth inhibition in experiment [3] (setting [7]) is 91% (active); in experiment [3] (setting [8]), 98% (active); in experiment [3] (at 50.0 µM), 92.3% (active); in experiment [4] (setting [7]), 60%; in experiment [4] (setting [8]), 98% (active); in experiment [4] (at 50.0 µM), 92% (active). Moreover, the growth inhibition in experiment [5] (setting [7]) was 84% (active); in experiment [5] (setting [8]), 98% (active); in experiment [5] (at 50.0 µM) it was 92.3% (active); in experiment [6] (setting [7]), 79% (active); in experiment [6] (setting [8]), 98% (active); in experiment [6] (at 50.0 µM), 90.5% (active).

In the case of `CN(C=O)C(=S)[S][Sb]([S]C(=S)N(C)C=O)[S]c1nc2ccc(N=Nc3ccc(NS(=O)(=O)c4ccc(NC(=O)C(N5CC5)(N5CC5)N5CC5)cc4)cc3)cc2s1`, the growth inhibition is 4% in experiment [1] (setting [7]); 6% in experiment [1] (setting [8]); 99.2% (active) in experiment [1] (at 50.0 µM); 0% in experiment [2] (setting [7]); -5% in experiment [2] (setting [8]); 99.3% (active) in experiment [2] (at 50.0 µM). In addition, the growth inhibition in experiment [3] (setting [7]) was -1%; in experiment [3] (setting [8]) it was 20%; in experiment [3] (at 50.0 µM), 99.5% (active); in experiment [4] (setting [7]), 4%; in experiment [4] (setting [8]), 3%; in experiment [4] (at 50.0 µM), 98.7% (active). Also, the growth inhibition in experiment [5] (setting [7]) was 2%; in experiment [5] (setting [8]), 8%; in experiment [5] (at 50.0 µM) it was 99.2% (active); in experiment [6] (setting [7]), 0%; in experiment [6] (setting [8]), 4%; in experiment [6] (at 50.0 µM), 99.2% (active).

As to `CCCCCCCCCCCCCCCCOC[C@@H](COC(c1ccccc1)(c1ccccc1)c1ccccc1)O[P+](=S)OC` (stereo not given in full), the growth inhibition in experiment [1] (setting [7]) is 31%; in experiment [1] (setting [8]) it was 67%; in experiment [1] (at 50.0 µM), 62.4%; in experiment [2] (setting [7]), 20%; in experiment [2] (setting [8]) it was 39%; in experiment [2] (at 50.0 µM) it was 85.8% (active). For the same molecule, the growth inhibition in experiment [3] (setting [7]) was 18%; in experiment [3] (setting [8]) it was 55%; in experiment [3] (at 50.0 µM) it was 86.5% (active); in experiment [4] (setting [7]), 36%; in experiment [4] (setting [8]) it was 29%; in experiment [4] (at 50.0 µM), 77.6% (active). Moreover, the growth inhibition in experiment [5] (setting [7]) is 43%; in experiment [5] (setting [8]), 58%; in experiment [5] (at 50.0 µM), 82.4% (active); in experiment [6] (setting [7]), 22%; in experiment [6] (setting [8]) it was 32%; in experiment [6] (at 50.0 µM) it was 91.1% (active).

As for `[N-]=[N+]=NS(=O)(=O)c1ccccc1S(=O)(=O)N=[N+]=[N-]`, the growth inhibition in experiment [1] (setting [7]) was 13%; in experiment [1] (setting [8]), 99% (active); in experiment [1] (at 50.0 µM), 99.2% (active); in experiment [2] (setting [7]), 8%; in experiment [2] (setting [8]), 100% (active); in experiment [2] (at 50.0 µM), 92.6% (active). For the same molecule, the growth inhibition was 9% in experiment [3] (setting [7]); 99% (active) in experiment [3] (setting [8]); 99.8% (active) in experiment [3] (at 50.0 µM); 67% in experiment [4] (setting [7]); 99% (active) in experiment [4] (setting [8]); 74.8% (active) in experiment [4] (at 50.0 µM). The growth inhibition in experiment [5] (setting [7]) is -2%; in experiment [5] (setting [8]), 97% (active); in experiment [5] (at 50.0 µM) it was 49.1%; in experiment [6] (setting [7]), 18%; in experiment [6] (setting [8]) it was 99% (active); in experiment [6] (at 50.0 µM) it was 99.6% (active).

As to `ClCCN(Cc1ccccc1)CC1COc2ccccc2O1` (stereo not given), the growth inhibition is 10% in experiment [1] (setting [7]); 72% (active) in experiment [1] (setting [8]); 91.2% (active) in experiment [1] (at 50.0 µM); -1% in experiment [2] (setting [7]); 79% (active) in experiment [2] (setting [8]); 92.1% (active) in experiment [2] (at 50.0 µM). Moreover, the growth inhibition in experiment [3] (setting [7]) was 7%; in experiment [3] (setting [8]), 95% (active); in experiment [3] (at 50.0 µM) it was 90.5% (active); in experiment [4] (setting [7]) it was -2%; in experiment [4] (setting [8]), 34%; in experiment [4] (at 50.0 µM), 82.7% (active). For the same molecule, the growth inhibition is 11% in experiment [5] (setting [7]); 90% (active) in experiment [5] (setting [8]); 97.3% (active) in experiment [5] (at 50.0 µM); 15% in experiment [6] (setting [7]); 94% (active) in experiment [6] (setting [8]); 97.3% (active) in experiment [6] (at 50.0 µM).
